Data on six compounds can be found in PubChem BioAssay (EPA / NIEHS).

Where “and” joins values, the source holds several entries; their conditions need not be identical. Equal entries are not always repeated. Results filed as inconclusive are left out. Some compounds were tested as several samples or in several runs, with calls that do not always agree. Calls of active or inactive are those of the source. Rule for the calls, unless noted: active = hit-call score of the fitted dose curve at least 0.9, where 1 is the maximum; inactive = score below 0.9.

Test [1] deals with Paired box protein Pax-6 (Homo sapiens) (UniProt P26367). Briefly: ATG_Pax6_CIS: Attagene CIS-FACTORIAL HepG2 Assay for human Paired Box 6 (PAX6) (AID 2282956). Conditions: HepG2 CIS-FACTORIAL PAX6 reporter transcription, RNA readout; actives raise or lower the signal. The procedure, abridged:
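HepG2 cells transiently transfected with cis-promoter-driven multiplexed reporter units sensing endogenous transcription factor activity; 24 h chemical exposure. Reporter mRNA quantified by RT-PCR, 6-FAM labelling, HpaI digestion and capillary electrophoresis; bidirectional fit versus DMSO baseline.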

Test [2] is described as follows: ATG_PXRE_CIS: Attagene CIS-FACTORIAL HepG2 Assay for human Pregnane X Receptor Element (PXRE) (AID 2282957). Conditions: HepG2 Attagene CIS-FACTORIAL PXRE reporter, mRNA; actives raise or lower the signal. The procedure, abridged: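 Cis-element reporter mRNA in human hepatoma HepG2 cells is measured 24 h post-dosing by RT-PCR, primer-extension labeling and capillary electrophoresis; gain or loss of signal is fitted relative to DMSO.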

Test [3] is described as follows: ATG_RORE_CIS: Attagene CIS-FACTORIAL HepG2 Assay for human RAR-related Orphan Receptor Element (RORE) (AID 2282959). Conditions: HepG2 Attagene cis-factorial RORE reporter, mRNA; actives raise or lower the signal. An outline of the steps: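 Fluorescence intensity of reporter-specific cDNA fragments, separated by capillary electrophoresis, gives the signal. Source: HepG2 liver cells transiently transfected with cis-element reporters and exposed 24 h; DMSO-normalized bidirectional fit.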

The nature of test [4]: ATG_Sox_CIS: Attagene CIS-FACTORIAL HepG2 Assay for human SRY-box transcription factor (SOX) (AID 2282960). Conditions: HepG2 Attagene cis-factorial SOX reporter, mRNA; actives raise or lower the signal. The procedure, abridged:
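After 24 h of chemical treatment, transfected HepG2 reporter cells are lysed for total RNA. Transcript levels come from RT-PCR with labelled primer extension and capillary electrophoresis, analysed bidirectionally versus DMSO.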

Test [5] addresses Transcription factor Sp1 (Homo sapiens) (UniProt P08047). Briefly: ATG_Sp1_CIS: Attagene CIS-FACTORIAL HepG2 Assay for human Specificity Protein 1 (Sp1) (AID 2282961). Conditions: HepG2 Sp1 cis-reporter transcription, actives raise or lower the signal. The procedure, abridged:
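Sp1-driven reporter mRNA, read as capillary electrophoresis fluorescence after RT-PCR, in transiently transfected HepG2 cells dosed for 24 h; signal change in either direction relative to DMSO.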

Test [6] in a line: ATG_SREBP_CIS: Attagene CIS-FACTORIAL HepG2 Assay for human Sterol Regulatory Element Binding (SREBP) (AID 2282962). Conditions: HepG2 Attagene cis-factorial SREBP reporter, mRNA; actives raise or lower the signal. The procedure, abridged: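 HepG2 cells transiently transfected with multiplexed cis-promoter reporter units sensing endogenous transcription factors; reporter mRNA measured 24 h after dosing by RT-PCR, 6-FAM labeling, HpaI digestion and capillary electrophoresis. Bidirectional fit versus DMSO.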

In test [7] the target is Signal transducer and activator of transcription 3 (Homo sapiens) (UniProt P40763). Put plainly: ATG_STAT3_CIS: Attagene CIS-FACTORIAL HepG2 Assay for human Signal Transducer and Activator of Transcription 3 (STAT3) (AID 2282963). Conditions: HepG2, Attagene cis-factorial STAT3 reporter transcription; actives raise or lower the signal. The procedure, abridged:
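Endogenous STAT3-responsive cis-element activity was read in transiently transfected HepG2 cells after 24 h treatment. Reporter transcripts were quantified via RT-PCR and capillary electrophoresis, with DMSO as negative control and bidirectional curve fitting.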

The nature of test [8]: ATG_TA_CIS: Attagene CIS-FACTORIAL HepG2 Assay for human TA Basal Promoter (AID 2282964). Conditions: HepG2 Attagene CIS-factorial TA basal promoter reporter; actives raise or lower the signal. The procedure, abridged:
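Multiplexed mRNA reporter assay, HepG2, 24 h. Reporter cDNA amplified, 6-FAM primer-extended, HpaI-cut, CE-sized; DMSO = negative control and baseline.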

A short description of test [9]: ATG_TCF_b_cat_CIS: Attagene CIS-FACTORIAL HepG2 Assay for human T-Cell-Factor with beta-catenin (TCF/b-cat) (AID 2282965). Conditions: HepG2 TCF/beta-catenin cis-reporter transcription, actives raise or lower the signal. An outline of the steps: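 Endogenous transcription factor activity is captured through cis-promoter reporter constructs transiently introduced into human HepG2 liver cells. Induced reporter mRNA is measured after 24 h and fitted bidirectionally relative to DMSO.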

The nature of test [10]: ATG_TAL_CIS: Attagene CIS-FACTORIAL HepG2 Assay for human TAL Basal Promoter (AID 2282966).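 Note: background control endpoint measuring basal TAL promoter reporter mRNA not a specific factor.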 Conditions: HepG2 Attagene cis-factorial TAL promoter reporter; actives raise or lower the signal. The procedure, abridged: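 In this cell-based multiplex, HepG2 liver cells bearing cis-promoter reporter constructs are dosed for 24 hours. Total RNA is reverse-transcribed and amplified, labelled fragments are sized by capillary electrophoresis, and signal changes are fitted bidirectionally versus DMSO.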

The nature of test [11]: ATG_TGFb_CIS: Attagene CIS-FACTORIAL HepG2 Assay for human Transforming Growth Factor (TGF) (AID 2282967). Conditions: HepG2 Attagene CIS TGFb reporter, mRNA transcription; actives raise or lower the signal. The procedure, abridged:
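Transcript-level reporter readout: HepG2 transfectants, 24 h exposure, RNA to cDNA, reporter-specific PCR, fluorescent primer extension, capillary sizing against ROX standards. Gain- or loss-of-signal relative to DMSO.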

The nature of test [12]: ATG_VDRE_CIS: Attagene CIS-FACTORIAL HepG2 Assay for human Vitamin D Receptor Element (VDRE) (AID 2282968). Conditions: HepG2 VDRE cis-reporter transcription, actives raise or lower the signal. An outline of the steps: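 Reporter mRNA induction, quantified by capillary electrophoresis of fluorescently labelled RT-PCR products, was read 24 h after dosing HepG2 cells carrying transiently transfected cis-regulated reporter units; gain or loss relative to DMSO.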

Test [13] concerns the target Nuclear receptor subfamily 1 group I member 3 (Homo sapiens) (UniProt Q14994). Briefly: ATG_CAR_TRANS: Attagene TRANS-FACTORIAL HepG2 Assay for human Constitutive Androstane Receptor (CAR) (AID 2282969; active = hit-call score of the fitted dose curve at least 0.9, where 1 is the maximum;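 note: activators raise reporter mRNA above DMSO so AC50 marks induction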). Conditions: HepG2 Attagene TRANS-FACTORIAL CAR reporter. An outline of the steps:
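Readout is reporter mRNA induction, quantified by fluorescent primer extension and capillary electrophoresis after RT-PCR. Cells were HepG2 transiently carrying chimeric NR-Gal4 constructs with GAL4-UAS reporters, treated for 24 h; activity scored upward from DMSO.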

The target of test [14] is Estrogen receptor (Homo sapiens) (UniProt P03372). Put plainly: ATG_ERa_TRANS: Attagene TRANS-FACTORIAL HepG2 Assay for human Estrogen Receptor alpha (ERa) (AID 2282970; active = hit-call score of the fitted dose curve at least 0.9, where 1 is the maximum). Conditions: HepG2 Attagene TRANS ERa GAL4 reporter, mRNA. The procedure, abridged: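 After 24 h of compound treatment, RNA from HepG2 cells bearing transfected GAL4-UAS reporter constructs is converted to cDNA, amplified and fluorescently labelled. Capillary electrophoresis resolves the ERa-linked reporter; DMSO serves as negative control.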

The target of test [15] is X-box-binding protein 1 (Homo sapiens) (UniProt P17861). Briefly: ATG_Xbp1_CIS: Attagene CIS-FACTORIAL HepG2 Assay for human X-box Binding Protein 1 (XBP1) (AID 2282972). Conditions: HepG2 XBP1 cis-element reporter, Attagene multiplex; actives raise or lower the signal. The procedure, abridged: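 HepG2 cells transiently transfected with multiple cis-element reporter units report endogenous TF activity; 24 h exposure, then reporter mRNA measured by RT-PCR, 6-FAM labelling, HpaI digestion and capillary electrophoresis. Bidirectional fitting versus DMSO.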

For test [16], the target named is Androgen receptor (Homo sapiens) (UniProt P10275). Briefly: ATG_AR_TRANS: Attagene TRANS-FACTORIAL HepG2 Assay for human Androgen Receptor (AR) (AID 2282973; active = hit-call score of the fitted dose curve at least 0.9, where 1 is the maximum). Conditions: HepG2 Attagene TRANS-FACTORIAL AR reporter transcription. An outline of the steps:
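Readout is reporter transcript abundance, quantified by fluorescent RT-PCR products separated on capillary electrophoresis. Human HepG2 liver cells carried transiently transfected NR-Gal4 chimera plus GAL4-UAS reporter constructs and were dosed for 24 h; activity scored upward versus DMSO.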

The nature of test [17]: ATG_Hpa5_TRANS: Attagene TRANS-FACTORIAL HepG2 Assay for human GAL4-Hpa5 Hepatocyte Transcription Factor Basal Promoter (AID 2282975; active = hit-call score of the fitted dose curve at least 0.9, where 1 is the maximum;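 note: hits are increases in reporter mRNA over DMSO baseline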). Conditions: HepG2 Attagene GAL4-Hpa5 transcription reporter. An outline of the steps:
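Basal-promoter GAL4 background control within the HepG2 trans-factorial panel of transiently transfected reporter units. Reporter mRNA is measured 24 h after dosing by RT-PCR and capillary electrophoresis, fitted for gain of signal versus DMSO.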

In test [18] the target is Steroid hormone receptor ERR1 (Homo sapiens) (UniProt P11474). Put plainly: ATG_ERRa_TRANS: Attagene TRANS-FACTORIAL HepG2 Assay for human Estrogen-Related Receptor alpha (ERRa) (AID 2282971; active = hit-call score of the fitted dose curve at least 0.9, where 1 is the maximum). Conditions: HepG2 Attagene TRANS reporter, ERRa transactivation. An outline of the steps:
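Transfected HepG2, 24 h dosing, ERRa-Gal4 chimera driving GAL4-UAS reporter. Readout: reporter mRNA via RT-PCR plus capillary electrophoresis (fluorescence). Positive direction vs DMSO control.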

Test [19] can be described thus: ATG_PBREM_CIS: Attagene CIS-FACTORIAL HepG2 Assay for human Phenobarbital-responsive Enhancer Module (PBREM) (AID 2282955). Conditions: HepG2 PBREM cis-reporter, Attagene multiplexed transcription; actives raise or lower the signal. The procedure, abridged:
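After a 24 h incubation with test chemical, transfected HepG2 cells yield total RNA; reporter-specific RT-PCR products are fluorescently labelled, HpaI-digested and resolved by capillary electrophoresis against ROX size standards.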

Chain of Transcription factor Sp1 (Homo sapiens) (P08047 whole entry, looked up): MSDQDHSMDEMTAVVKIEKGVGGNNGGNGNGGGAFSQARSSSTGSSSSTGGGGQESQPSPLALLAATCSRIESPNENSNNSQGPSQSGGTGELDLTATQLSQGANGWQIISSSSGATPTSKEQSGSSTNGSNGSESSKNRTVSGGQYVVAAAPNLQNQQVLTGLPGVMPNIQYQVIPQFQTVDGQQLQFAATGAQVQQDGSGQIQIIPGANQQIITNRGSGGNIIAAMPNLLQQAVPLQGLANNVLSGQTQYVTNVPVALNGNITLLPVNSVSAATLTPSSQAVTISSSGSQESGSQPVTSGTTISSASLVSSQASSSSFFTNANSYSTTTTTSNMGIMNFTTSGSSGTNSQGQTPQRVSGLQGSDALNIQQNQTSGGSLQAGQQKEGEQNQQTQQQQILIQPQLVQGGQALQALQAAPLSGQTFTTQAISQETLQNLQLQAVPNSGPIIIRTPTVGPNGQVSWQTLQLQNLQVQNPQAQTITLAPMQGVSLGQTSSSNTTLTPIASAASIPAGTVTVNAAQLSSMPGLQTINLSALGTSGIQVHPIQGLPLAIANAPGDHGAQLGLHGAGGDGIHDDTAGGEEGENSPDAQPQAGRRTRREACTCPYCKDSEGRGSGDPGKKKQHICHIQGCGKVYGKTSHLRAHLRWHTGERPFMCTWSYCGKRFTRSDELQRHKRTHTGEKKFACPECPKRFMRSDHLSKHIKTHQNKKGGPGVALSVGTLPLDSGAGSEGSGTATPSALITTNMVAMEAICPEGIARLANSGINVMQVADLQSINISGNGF
Chain of Nuclear receptor subfamily 1 group I member 3 (Homo sapiens) (Q14994 whole entry, looked up, the tested form may be a part): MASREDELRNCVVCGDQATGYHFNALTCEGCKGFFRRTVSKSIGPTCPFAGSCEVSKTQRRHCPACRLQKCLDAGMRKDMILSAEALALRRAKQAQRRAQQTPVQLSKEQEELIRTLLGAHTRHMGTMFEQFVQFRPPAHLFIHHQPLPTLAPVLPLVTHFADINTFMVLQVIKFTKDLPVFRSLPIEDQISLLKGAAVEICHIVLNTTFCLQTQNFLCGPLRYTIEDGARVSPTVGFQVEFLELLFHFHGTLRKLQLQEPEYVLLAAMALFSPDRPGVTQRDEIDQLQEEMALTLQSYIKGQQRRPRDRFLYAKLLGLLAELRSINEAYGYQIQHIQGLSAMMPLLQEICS
Chain of Paired box protein Pax-6 (Homo sapiens) (P26367 whole entry, looked up): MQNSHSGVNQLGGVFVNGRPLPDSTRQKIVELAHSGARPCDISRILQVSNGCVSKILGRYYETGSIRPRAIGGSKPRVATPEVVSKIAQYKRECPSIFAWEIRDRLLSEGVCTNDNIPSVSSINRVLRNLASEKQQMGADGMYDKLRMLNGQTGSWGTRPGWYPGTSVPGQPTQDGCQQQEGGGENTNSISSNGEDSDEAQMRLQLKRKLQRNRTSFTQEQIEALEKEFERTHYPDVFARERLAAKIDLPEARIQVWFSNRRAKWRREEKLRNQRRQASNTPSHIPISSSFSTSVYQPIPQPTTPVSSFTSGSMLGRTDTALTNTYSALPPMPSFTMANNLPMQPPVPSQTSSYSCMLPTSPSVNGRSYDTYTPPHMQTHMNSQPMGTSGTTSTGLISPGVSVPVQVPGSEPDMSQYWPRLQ
Chain of Steroid hormone receptor ERR1 (Homo sapiens) (P11474 whole entry, looked up, the tested form may be a part): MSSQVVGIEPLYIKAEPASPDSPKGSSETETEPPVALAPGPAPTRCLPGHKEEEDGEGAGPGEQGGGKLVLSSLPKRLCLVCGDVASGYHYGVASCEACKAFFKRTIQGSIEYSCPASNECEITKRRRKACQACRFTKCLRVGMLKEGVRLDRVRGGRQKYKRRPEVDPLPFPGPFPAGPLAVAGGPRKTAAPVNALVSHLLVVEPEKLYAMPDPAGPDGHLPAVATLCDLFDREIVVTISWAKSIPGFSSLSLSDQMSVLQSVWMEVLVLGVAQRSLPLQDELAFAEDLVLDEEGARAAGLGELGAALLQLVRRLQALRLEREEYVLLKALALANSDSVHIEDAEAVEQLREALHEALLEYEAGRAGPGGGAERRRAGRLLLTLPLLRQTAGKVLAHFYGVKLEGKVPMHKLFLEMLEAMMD
Chain of Estrogen receptor (Homo sapiens) (P03372 whole entry, looked up, the tested form may be a part): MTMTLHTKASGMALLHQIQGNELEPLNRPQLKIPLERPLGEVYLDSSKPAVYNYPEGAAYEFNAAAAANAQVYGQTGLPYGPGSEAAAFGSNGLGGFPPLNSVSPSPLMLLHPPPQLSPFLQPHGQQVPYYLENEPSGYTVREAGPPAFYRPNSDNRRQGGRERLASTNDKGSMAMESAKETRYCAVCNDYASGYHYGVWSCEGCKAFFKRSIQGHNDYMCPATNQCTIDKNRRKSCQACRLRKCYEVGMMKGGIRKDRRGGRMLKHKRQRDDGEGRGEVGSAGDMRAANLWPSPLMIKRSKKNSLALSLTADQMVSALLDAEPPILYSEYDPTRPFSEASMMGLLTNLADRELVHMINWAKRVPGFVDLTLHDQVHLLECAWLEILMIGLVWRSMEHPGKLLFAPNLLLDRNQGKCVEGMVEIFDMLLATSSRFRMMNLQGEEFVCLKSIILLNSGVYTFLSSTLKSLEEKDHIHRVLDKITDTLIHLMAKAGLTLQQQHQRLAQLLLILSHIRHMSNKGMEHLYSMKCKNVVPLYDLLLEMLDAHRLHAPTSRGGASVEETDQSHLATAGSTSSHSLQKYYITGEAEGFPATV
Chain of Signal transducer and activator of transcription 3 (Homo sapiens) (P40763 whole entry, looked up): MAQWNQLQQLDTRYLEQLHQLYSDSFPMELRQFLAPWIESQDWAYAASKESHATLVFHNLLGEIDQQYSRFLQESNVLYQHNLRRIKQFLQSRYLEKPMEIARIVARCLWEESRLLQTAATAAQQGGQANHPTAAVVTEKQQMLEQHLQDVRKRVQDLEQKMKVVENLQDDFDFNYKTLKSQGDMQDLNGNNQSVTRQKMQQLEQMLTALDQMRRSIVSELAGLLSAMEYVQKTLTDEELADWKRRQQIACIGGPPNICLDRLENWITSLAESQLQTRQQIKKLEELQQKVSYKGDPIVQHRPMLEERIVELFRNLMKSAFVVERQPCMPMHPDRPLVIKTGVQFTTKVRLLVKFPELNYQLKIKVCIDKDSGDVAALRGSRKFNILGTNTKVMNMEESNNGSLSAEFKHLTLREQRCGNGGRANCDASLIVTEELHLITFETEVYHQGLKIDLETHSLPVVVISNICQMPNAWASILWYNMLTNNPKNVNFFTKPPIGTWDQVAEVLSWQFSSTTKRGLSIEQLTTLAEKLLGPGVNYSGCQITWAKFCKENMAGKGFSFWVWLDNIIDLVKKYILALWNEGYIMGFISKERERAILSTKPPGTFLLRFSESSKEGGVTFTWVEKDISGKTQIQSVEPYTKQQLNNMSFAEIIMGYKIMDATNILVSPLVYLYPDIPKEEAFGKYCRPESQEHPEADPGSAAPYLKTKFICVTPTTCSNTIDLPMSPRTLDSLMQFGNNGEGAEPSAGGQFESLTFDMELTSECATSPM
Chain of X-box-binding protein 1 (Homo sapiens) (P17861 whole entry, looked up): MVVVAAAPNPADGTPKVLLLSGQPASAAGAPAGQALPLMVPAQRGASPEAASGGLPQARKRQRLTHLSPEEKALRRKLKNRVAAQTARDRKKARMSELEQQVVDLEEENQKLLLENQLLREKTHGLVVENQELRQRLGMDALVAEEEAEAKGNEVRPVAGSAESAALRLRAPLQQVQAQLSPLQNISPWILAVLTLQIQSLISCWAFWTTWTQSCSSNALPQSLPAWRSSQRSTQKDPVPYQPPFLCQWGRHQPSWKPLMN
Chain of Androgen receptor (Homo sapiens) (P10275 whole entry, looked up, the tested form may be a part): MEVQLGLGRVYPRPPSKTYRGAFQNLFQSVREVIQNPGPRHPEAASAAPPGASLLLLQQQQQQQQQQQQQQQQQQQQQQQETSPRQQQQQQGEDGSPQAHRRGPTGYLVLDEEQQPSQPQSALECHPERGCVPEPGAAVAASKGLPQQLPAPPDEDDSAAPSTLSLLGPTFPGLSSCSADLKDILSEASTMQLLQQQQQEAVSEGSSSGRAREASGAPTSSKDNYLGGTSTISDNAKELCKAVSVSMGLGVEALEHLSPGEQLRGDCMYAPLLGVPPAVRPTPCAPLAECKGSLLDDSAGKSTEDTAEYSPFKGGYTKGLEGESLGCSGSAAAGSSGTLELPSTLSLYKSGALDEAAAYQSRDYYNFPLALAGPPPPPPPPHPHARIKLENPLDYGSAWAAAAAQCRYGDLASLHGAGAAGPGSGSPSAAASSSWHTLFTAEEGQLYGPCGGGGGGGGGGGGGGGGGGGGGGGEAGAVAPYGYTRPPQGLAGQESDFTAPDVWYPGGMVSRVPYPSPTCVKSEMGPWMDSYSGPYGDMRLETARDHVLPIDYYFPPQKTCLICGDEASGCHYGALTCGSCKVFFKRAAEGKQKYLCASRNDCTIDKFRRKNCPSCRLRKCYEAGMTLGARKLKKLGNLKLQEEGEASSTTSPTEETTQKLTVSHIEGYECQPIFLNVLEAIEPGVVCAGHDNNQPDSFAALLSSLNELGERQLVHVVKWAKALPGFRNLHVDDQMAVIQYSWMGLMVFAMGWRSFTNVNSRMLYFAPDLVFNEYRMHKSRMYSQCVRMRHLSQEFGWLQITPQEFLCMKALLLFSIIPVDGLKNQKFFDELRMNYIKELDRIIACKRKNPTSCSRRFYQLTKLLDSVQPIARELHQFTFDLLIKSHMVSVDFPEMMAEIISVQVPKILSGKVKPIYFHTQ

In the case of `Cc1cc(Cl)ccc1OCC(=O)O`, the result in test [1], in test [2], in test [3], in test [4], in test [5] and in test [6] was inactive. Also, the result in [7], in test [8], in test [9], in test [10], in test [11] and in test [12] was inactive. Also, the outcome in [13], in test [14], in test [15], in test [16] and in test [17] was inactive.
Consider `OC(c1ccc(Cl)cc1)(c1cncnc1)c1ccccc1Cl` (configuration not stated), for which the compound was classed as inactive in test [1], in test [2], in test [3], in test [4], in test [5] and in test [7]. For the same compound, the outcome in test [9], in test [10], in test [11], in [12], in test [13] and in [14] was inactive. Besides, the compound was called inactive in test [18], in [15] and in test [17]. The AC50 in [2] is 2.17 µM (active); in [5] it was 12.6 µM (active); in test [12], 50 µM (active); in test [14] it was 3.2 µM (active).
For `C=CCC1=C(C)C(OC(=O)C2C(C=C(C)C)C2(C)C)CC1=O` (configuration not stated), the AC50 was 64.5 µM (active) [middle of 4 runs] in [1]; 566 nM (active) [middle of 6 runs] in [2]; 27.2 µM (active) [middle of 4 runs] in test [3]; 90.4 µM (active) and 105 µM (active) in [4]; 54.2 µM (active) [middle of 5 runs] in [5]; 48.8 µM (active) [middle of 5 runs] in test [9]. In addition, the AC50 was 105 µM (active) in test [10], 178 µM (active) in test [11], 26.8 µM (active) in test [14] and 53.5 µM (active) [middle of 5 runs] in test [15]. Moreover, the call in [1], in [3], in [4], in test [5], in [7] and in test [9] was inactive. Further, the call in test [10], in test [11], in [12], in test [13], in [14] and in [18] was inactive. Moreover, the result in test [15] was inactive.
Take `COC(=O)C(C)Oc1ccc(Oc2ccc(Cl)cc2Cl)cc1` (configuration not stated): the result in [19], in test [1], in [3], in test [4], in [5] and in test [6] was inactive. Also, the call in [7], in test [9], in test [10], in [11], in test [12] and in test [13] was inactive. Also, the outcome in test [18], in [15] and in test [17] was inactive. Also, in test [2], the half-maximal activity concentration (AC50) was 23 µM (active) and 16.9 µM (active) and 22 µM (active).
Consider `CC(C)(C)c1ccc(CSc2cnn(C(C)(C)C)c(=O)c2Cl)cc1`, for which the AC50 in [19] was 0.527 µM (active); in test [2], 2.14 µM (active); in [3], 1.88 µM (active); in test [5], 0.0129 µM (active); in test [12], 0.574 µM (active); in test [14], 26.5 µM (active). The call in [1], in [4], in [6], in test [7], in [8] and in test [9] was inactive. Further, the result in test [10], in [11], in test [13], in test [18] and in [15] was inactive.
As for `COc1nc(C)nc(NC(=O)NS(=O)(=O)c2ccccc2Cl)n1`, the result in [1], in test [2], in [3], in [4], in test [5] and in test [6] was inactive. Also, the call in test [7], in [9], in test [10], in test [11], in test [12] and in test [13] was inactive. The call in test [14] and in [15] was inactive. Besides, the AC50 in [2] was 31.3 µM (active).

For orientation: AC50 means the midpoint of the concentration-response curve, whichever way the signal moves.
